From PubChem BioAssay AID488965 (Broad Institute, 2010)
Hit rate of the full screen: of about 340,000 compounds, about 210 (0.062%) were called active. No stated cut-off is given here; in the data, active means inhibition above about 30% (passing the limit was not always enough); inconclusive means no clear call, values can overlap the other calls. The sample as a whole holds a higher share of actives than the screen did.

Each molecule was assayed on PvdQ acylase [Pseudomonas aeruginosa LESB58] (assay: P. aeruginosa PvdQ acylase inhibitors, primary screen, biochemical, fluorescence, plate reader and imaging, single point (AID 488965;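 further: 0% = vehicle neutral wells and 100% = reference inhibitor wells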)). Settings: purified PvdQ acylase, at 10 µM, stronger effect = higher value.

Row | SMILES | inhibition
1 | COc1ccc(S(=O)(=O)N2C[C@H]3CON(C)[C@H]3C[C@H]2c2cccc(Br)c2)cc1 | 4.46% (inactive)
2 | COc1ccc(NC(=O)C2CCC(CNC(=O)[C@@H]3Cc4ccccc4CN3)CC2)cc1 (stereo partly drawn) | -2.14% (inactive)
3 | O=C(NCc1cccc(CNC(=O)Nc2cccc(O)c2)c1)Nc1cccc(O)c1 | 8.11% (inactive)
4 | COc1cccc(NC(=O)c2ccccc2N(Cc2ccccc2)S(C)(=O)=O)c1 | -17.2% (inactive)
5 | CC(C)C(=O)Nc1oc(-c2ccccc2)cc1C#N | 7.27% (inactive)
6 | CCCCNC1(C#N)CCN(Cc2ccccc2)CC1 | -10.8% (inactive)
7 | O=C(Nc1ccc(OCC(=O)N2CCOCC2)cc1)c1cc(F)c(F)cc1Cl | -15.7% (inactive)
8 | CC(C)=CCC/C(C)=C/C(=O)O | -3.82% (inactive)
9 | O=C1CN(C(=O)COC(=O)/C=C/c2ccc(F)cc2)c2ccccc2N1 | -0.579% (inactive)
10 | CCn1c2ccccc2c2cc(NC(=O)C/C(C)=N/NC(=O)c3ccccc3N)ccc21 | -14.8% (inactive)
11 | Cc1csc(NC(=O)Nc2ccccc2[N+](=O)[O-])n1 | -8.58% (inactive)
12 | O=C(c1ccccc1)c1ccc2nc(N3CCCCC3)c3nncn3c2c1 | -14.2% (inactive)
13 | CC(C(=O)Nc1ccccc1-c1ccccc1)N1CCOCC1 (stereo not drawn) | 4.97% (inactive)
14 | NS(=O)(=O)c1ccc(NC(=S)N2CCCC2)cc1 | 9.11% (inactive)
15 | Cc1ccc(CN2CC(C(=O)N3CCN(S(=O)(=O)c4ccccc4)CC3)CC2=O)cc1 (stereo not drawn) | -11.4% (inactive)
16 | COC(=O)Cc1csc(/N=C/c2c(O)n(-c3cccc(C(F)(F)F)c3)c(=O)c3ccccc23)n1 | -13% (inactive)
17 | O=c1cc(Cl)c2ccccc2n1-c1ccccc1 | -10.1% (inactive)
18 | O=C1C=CC(=O)N1c1ccc(N2CCCCC2)cc1 | -13.5% (inactive)
19 | C/C(=N\NS(=O)(=O)c1cccc([N+](=O)[O-])c1)c1cc2ccccc2o1 | 12.7% (inactive)
20 | CCCCCN(C(=O)NC(=O)Nc1ccccc1OC)S(C)(=O)=O | -5.97% (inactive)

Row | SMILES | inhibition
21 | CC(NC(=S)NNS(=O)(=O)c1ccc(C(C)(C)C)cc1)c1ccccc1 (stereo not drawn) | -8.37% (inactive)
22 | O=C(NCc1cccc(Cl)c1)C1CCC(=O)N(C2CC2)C1 (stereo not drawn) | 0.749% (inactive)
23 | CCn1nnnc1SCC(=O)Nc1ccc(N(C)C)cc1 | -8.46% (inactive)
24 | COCCCNC(=O)/C(C#N)=C/c1c(N2CCCCCC2)nc2ccccn2c1=O | -15.4% (inactive)
25 | CO/N=C/c1cn(-c2ccc(Cl)cc2)nn1 | 49% (active)
26 | C[C@@]12C(=O)N(c3cccc(Br)c3)C(=O)N1[C@H](c1ccc(Cl)cc1)[C@@H]1C(=O)N(C3CCCCC3)C(=O)[C@@H]12 | -10.3% (inactive)
27 | COc1ccccc1NS(=O)(=O)c1ccc(C)c(C(=O)NCC(c2ccco2)N(C)C)c1 (stereo not drawn) | -1.08% (inactive)
28 | CCOc1ccc(OCC)c(NC(=O)CCS(=O)(=O)c2ccc(C)cc2)c1 | -14.3% (inactive)
29 | CC1Cc2ccccc2N1S(=O)(=O)c1ccc(Cl)nc1 (stereo not drawn) | 24.3% (inactive)
30 | O=C(/C=C/c1ccc(Cl)c([N+](=O)[O-])c1)c1ccc(O)cc1 | 42% (active)
31 | CN(C)c1ccc(/C=C/C(=O)c2ccc(C(C)(C)C)cc2)cc1[N+](=O)[O-] | 7.14% (inactive)
32 | NC(=O)c1ccc(NC(=O)COC(=O)c2c3c(nc4ccccc24)/C(=C\c2ccc4c(c2)OCO4)CCC3)cc1 | 12.2% (inactive)
33 | Cc1c(NC(=O)c2c([N+](=O)[O-])cnn2C)c(=O)n(-c2ccccc2)n1C | -9.74% (inactive)
34 | COc1ccc(Cl)cc1C(=O)OCC(=O)NCc1cccs1 | -17.2% (inactive)
35 | CCOC(=O)C1CCCN(C(=O)C2CCN(c3nnc(-n4cccc4)s3)CC2)C1 (stereo not drawn) | -9.35% (inactive)
36 | CCCC1CC(C)(C(=O)Cn2[nH]c(=O)ccc2=O)OC1=O (stereo not drawn) | -24.8% (inactive)
37 | CCOC(=O)c1cc2cc3ccccc3cc2oc1=O | 65.9% (active)
38 | COc1ccc(-c2[nH]ncc2CN(C)Cc2cccnc2)c(F)c1 | -16.1% (inactive)
39 | COc1ccc(N2CCN(C(=O)CN3C(=O)COc4ccccc43)CC2)cc1 | -3.63% (inactive)
40 | O=C(Nc1c2c(nn1-c1ccc(F)cc1)CS(=O)C2)C12CC3CC(CC(C3)C1)C2 (stereo not drawn) | -15.9% (inactive)

Row | SMILES | inhibition
41 | Cc1ccc(CNC(=O)CC(NC(=O)c2ccccc2)c2ccccc2)cc1 (stereo not drawn) | -6.05% (inactive)
42 | Cc1c(C(=O)NCCN2CCOCC2)sc2nc(-c3ccc(F)cc3)cn12 | -12.4% (inactive)
43 | CC1CCN(c2ccc([N+](=O)[O-])cc2C(N)=O)CC1 | -4.82% (inactive)
44 | COc1cc([C@H](Cc2ccccc2)NC(C)=O)oc(=O)c1 | -11.2% (inactive)
45 | COc1ccccc1CN1CCCC(N2CCN(c3ccc(F)cc3)CC2)C1 (stereo not drawn) | -5.39% (inactive)
46 | NC(=O)c1ncc(C(F)(F)F)cc1Oc1ccc(F)cc1 | -11.7% (inactive)
47 | O=C(NCCOc1ccccc1F)Nc1ccc(Br)cc1 | -15.7% (inactive)
48 | Cc1nc2nc(C)c(CCC(=O)N3CCN(c4ccccc4)CC3)c(C)n2n1 | -9.01% (inactive)
49 | c1ccc2cc(CCCc3cc4ccccc4cn3)ncc2c1 | 21.2% (inactive)
50 | CC[C@]12c3[nH]c4ccc(Cl)cc4c3CCN1C(=O)[C@@H](CC(=O)NCCCOC)C[C@@H]2C(=O)N1CCN(C(=O)c2ccco2)CC1 | -13.8% (inactive)
51 | CCc1ccc(NC(=O)CN2CCC(C(=O)c3ccc(OC)cc3)CC2)cc1 | -11.8% (inactive)
52 | O=C(c1ccc(-c2ccccc2)cc1)C1CCCN(C(=O)c2cncs2)C1 (stereo not drawn) | 46.5% (active)
53 | CN1C(C(=O)NCC2CC2)CC2Cn3c(nc4ccccc43)C21 (stereo not drawn) | -7.73% (inactive)
54 | CCOC(=O)C1(Cc2ccc(O)cc2)NC(c2ccccc2F)C2C(=O)N(C)C(=O)C21 (stereo not drawn) | -8.27% (inactive)
55 | CC(=O)Nc1ccc(C(=O)OCC(=O)Nc2ccc([N+](=O)[O-])cc2C(F)(F)F)cc1 | -15.1% (inactive)
56 | CCc1ccc(NC(=O)N2CCc3ccccc3C2)cc1 | -0.823% (inactive)
57 | Cc1ccc(NC(=O)CCOc2ccccc2)cc1S(=O)(=O)Nc1ccccc1Cl | -5.34% (inactive)
58 | CN(C)c1nnnn1-c1ccc(Cl)cc1 | -0.634% (inactive)
